# Measurements published in PubChem BioAssay.
# Active and inactive are the calls of the source. Unless noted, the rule behind the calls is not given here.
# Assays:
# [1] = system: Wnt5a (protein binding on small-molecule microarray); test: Wnt5a binders on small-molecule microarray, primary screen, biophysical, 635/667 nm fluorescence (AID 1142); settings: 635 nm fluorescence, higher = more signal;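 note: fluorescence read at 667 nm with signal to noise per printed feature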
# [2] = cell viability in Huh7 cells, primary screen, cytotoxicity control for HCV replication inhibitor project, CellTiter-Glo luminescence, basal, 48 h (AID 1143); settings: Huh7 HCV replicon, higher = more signal, called active from +8 up or from −8 down;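 note: Huh7 hepatoma cells carrying a hepatitis C replication reporter with no stimulus; test concentration not given here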
# [3] = P. aeruginosa biofilm formation inhibitors, primary screen, PAO1 strain, BacTiter-Glo luminescence, LB-PBS (AID 1144); settings: 12 h, higher = more signal
# [4] = CREB reporter modulators without forskolin, primary screen, cell-based, PC12, CRE-LacZ reporter, unstimulated (AID 1145); settings: no forskolin, luminescence, 4.5 h, higher = more signal, called active from +8 up or from −8 down
# [5] = CREB reporter modulators under forskolin, primary screen, cell-based, PC12, CRE-LacZ reporter, forskolin-stimulated (AID 1146); settings: luminescence, 4.5 h, higher = more signal, called active from +8 up or from −8 down;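 note: PC12 cells with 6xCRE LacZ reporter stimulated by forskolin 10 µM; beta-galactosidase reporter signal reflecting CREB driven transcription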
# [6] = target: Streptavidin (Streptomyces avidinii) (UniProt P22629); test: streptavidin binders on small-molecule microarray, primary screen, artefact control for SMM compound annotation, biophysical, 635/667 nm fluorescence (AID 1147); settings: streptavidin binding, higher = more signal;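 note: signal reflects streptavidin binding to arrayed compounds as a control protein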
# Sequence of Streptavidin (Streptomyces avidinii) (P22629 whole entry, looked up): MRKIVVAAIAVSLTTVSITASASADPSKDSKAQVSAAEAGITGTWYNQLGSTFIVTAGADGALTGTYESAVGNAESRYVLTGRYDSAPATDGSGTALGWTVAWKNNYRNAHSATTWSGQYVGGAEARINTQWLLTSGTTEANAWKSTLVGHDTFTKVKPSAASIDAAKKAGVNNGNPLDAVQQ
# [7] = small-molecule binders of probe aInhba, primary screen, biochemical, small-molecule microarray, 635/667 nm fluorescence (AID 1148); settings: higher = more signal;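 note: score merges 667nm spot fluorescence with signal-to-noise for antibody binding to printed compounds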
# Torsin-1A (Homo sapiens) [8] = target: Torsin-1A (Homo sapiens) (UniProt O14656); test: torsin A binders from cell lysate, primary screen, small-molecule microarray, wild-type, 635/667 nm (AID 1149); settings: COS7 hTOR1A-WT lysate, 635 nm fluorescence, higher = more signal
# Sequence of Torsin-1A (Homo sapiens) (O14656 whole entry, looked up): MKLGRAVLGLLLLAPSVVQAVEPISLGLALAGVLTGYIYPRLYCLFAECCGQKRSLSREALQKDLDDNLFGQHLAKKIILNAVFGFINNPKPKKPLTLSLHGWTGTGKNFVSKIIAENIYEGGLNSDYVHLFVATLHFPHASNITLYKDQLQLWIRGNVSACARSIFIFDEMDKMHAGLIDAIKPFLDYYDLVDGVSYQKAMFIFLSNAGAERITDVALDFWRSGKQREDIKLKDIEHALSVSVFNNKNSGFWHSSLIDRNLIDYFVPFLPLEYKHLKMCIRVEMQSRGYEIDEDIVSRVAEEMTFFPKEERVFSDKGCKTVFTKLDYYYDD
# Torsin-1A (Homo sapiens) [9] = target: Torsin-1A (Homo sapiens) (UniProt O14656); test: small-molecule binders of mutant TOR1A in lysate, primary screen, cell lysate, small-molecule microarray, COS7 lysate, 635/667 nm fluorescence (AID 1150); settings: COS7 hTOR1A mutant lysate, 635 nm fluorescence, higher = more signal;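 note: score pools 667 nm emission and signal to noise measuring lysate protein binding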
# [10] = system: Sonic hedgehog protein (Shh); test: small-molecule binders of Shh protein, primary screen, biochemical, small-molecule microarray, 635/667 nm fluorescence (AID 1151); settings: small-molecule microarray binding, 635 nm fluorescence; higher = more signal;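 note: Shh protein binding to compounds spotted on small-molecule microarray slides; score combines spot fluorescence intensity with signal-to-noise across triplicate slides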
# [11] = E. coli DRC41 culture turbidity changes, primary screen, E. coli filamentation inducer project, strain DRC41, OD650, 48 h (AID 1152);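 note: E. coli MC1000 strain DRC41 lacking acrAB efflux pump and sulA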; settings: E. coli DRC41 (acrAB sulA), higher = more signal, called active from +8 up or from −8 down
# [12] = small-molecule binders of probe aLefty1, primary screen, biochemical, small-molecule microarray, 635/667 nm fluorescence (AID 1153); settings: higher = more signal;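 note: score merges spot fluorescence with signal-to-noise ratio from the scanned slide images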
# [13] = PSAC antagonists in infected red cells, primary screen, cell-based, P. falciparum Indochina, OD700, 1 h (AID 1154); settings: P. falciparum Indochina infected RBC osmotic lysis, higher = more signal, called active from +8 up or from −8 down
# [14] = PSAC antagonists in infected red cells, primary screen, cell-based, P. falciparum Indochina, OD700, 2 h (AID 1155);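 note: lysis reports solute entry through the parasite surface anion channel PSAC; channel blockers reduce lysis of infected cells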; settings: P. falciparum Indochina infected erythrocytes, osmotic lysis OD700; higher = more signal, called active from +8 up or from −8 down
# [15] = osmotic lysis modulators in infected erythrocytes, primary screen, PSAC antagonist project, cell-based, P. falciparum Indochina, OD700, 3 h (AID 1156); settings: higher = more signal, called active from +8 up or from −8 down
# [16] = PSAC antagonists in infected red cells, primary screen, cell-based, P. falciparum Indochina, OD700, 18 h (AID 1157); settings: P. falciparum Indochina infected erythrocytes, osmotic lysis OD700, 18 h; higher = more signal, called active from +8 up or from −8 down
# [17] = modulators of S6 phosphorylation in cells, primary screen, cell-based, A549, cytoblot, luminescence, serum-stimulated (AID 1158); settings: A549 phospho-S6 cytoblot, 5 h, higher = more signal;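 note: serum-stimulated A549 lung adenocarcinoma cells; signal is phosphorylated S6 detected by cytoblot immunostaining with HRP secondary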
# [18] = target: NADPH oxidase 2 (Homo sapiens) (UniProt P04839); test: NOX2-dependent H2O2 signal modulators, primary screen, NOX inhibitor project, cell-based, HEK293-NOX2, PMA-stimulated, Amplex Red fluorescence (AID 1159); settings: 45 min, higher = more signal, called active from +8 up or from −8 down; note: test concentration not given here
# Sequence of NADPH oxidase 2 (Homo sapiens) (P04839 whole entry, looked up): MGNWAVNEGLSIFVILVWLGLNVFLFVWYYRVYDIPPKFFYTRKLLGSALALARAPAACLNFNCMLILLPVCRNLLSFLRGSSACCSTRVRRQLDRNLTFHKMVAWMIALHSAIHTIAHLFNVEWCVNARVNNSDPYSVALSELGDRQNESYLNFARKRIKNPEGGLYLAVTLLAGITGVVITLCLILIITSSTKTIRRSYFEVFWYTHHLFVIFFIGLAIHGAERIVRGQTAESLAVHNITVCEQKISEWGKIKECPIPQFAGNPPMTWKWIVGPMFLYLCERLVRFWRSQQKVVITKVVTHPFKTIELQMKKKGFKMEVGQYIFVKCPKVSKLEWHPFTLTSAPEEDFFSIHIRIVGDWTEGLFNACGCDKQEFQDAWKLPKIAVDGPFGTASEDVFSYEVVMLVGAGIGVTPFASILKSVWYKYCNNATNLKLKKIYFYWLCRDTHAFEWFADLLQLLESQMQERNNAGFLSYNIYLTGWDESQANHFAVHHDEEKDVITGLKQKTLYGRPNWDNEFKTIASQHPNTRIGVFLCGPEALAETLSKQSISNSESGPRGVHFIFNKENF
# [19] = target: NADPH oxidase 4 (Homo sapiens) (UniProt Q9NPH5); test: NOX4-dependent H2O2 signal modulators, primary screen, NOX inhibitor project, cell-based, HEK293-NOX4, tetracycline-induced, Amplex Red fluorescence (AID 1160); settings: 45 min, higher = more signal, called active from +8 up or from −8 down
# Sequence of NADPH oxidase 4 (Homo sapiens) (Q9NPH5 whole entry, looked up): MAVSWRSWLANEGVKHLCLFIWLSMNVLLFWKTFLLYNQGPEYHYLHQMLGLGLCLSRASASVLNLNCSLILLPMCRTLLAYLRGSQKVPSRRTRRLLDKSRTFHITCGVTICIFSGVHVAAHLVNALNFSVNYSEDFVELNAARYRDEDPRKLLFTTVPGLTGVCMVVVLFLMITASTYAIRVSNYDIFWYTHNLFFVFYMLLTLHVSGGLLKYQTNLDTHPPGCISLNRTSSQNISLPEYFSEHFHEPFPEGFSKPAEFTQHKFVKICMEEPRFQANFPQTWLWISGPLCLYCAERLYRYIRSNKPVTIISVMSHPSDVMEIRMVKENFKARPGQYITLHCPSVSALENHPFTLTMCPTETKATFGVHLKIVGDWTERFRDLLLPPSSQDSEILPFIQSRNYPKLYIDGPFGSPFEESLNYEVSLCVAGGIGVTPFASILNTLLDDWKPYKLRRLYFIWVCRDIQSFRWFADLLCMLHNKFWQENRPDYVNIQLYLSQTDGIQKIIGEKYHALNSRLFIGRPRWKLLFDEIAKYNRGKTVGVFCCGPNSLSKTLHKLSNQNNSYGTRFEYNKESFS
# [20] = target: NADPH oxidase 5 (Homo sapiens) (UniProt Q96PH1); test: NOX5-dependent H2O2 signal modulators, primary screen, NOX inhibitor project, cell-based, HEK293-NOX5, Amplex Red fluorescence (AID 1161); settings: HEK293-NOX5, ionomycin, 45 min, higher = more signal
# Sequence of NADPH oxidase 5 (Homo sapiens) (Q96PH1 whole entry, looked up): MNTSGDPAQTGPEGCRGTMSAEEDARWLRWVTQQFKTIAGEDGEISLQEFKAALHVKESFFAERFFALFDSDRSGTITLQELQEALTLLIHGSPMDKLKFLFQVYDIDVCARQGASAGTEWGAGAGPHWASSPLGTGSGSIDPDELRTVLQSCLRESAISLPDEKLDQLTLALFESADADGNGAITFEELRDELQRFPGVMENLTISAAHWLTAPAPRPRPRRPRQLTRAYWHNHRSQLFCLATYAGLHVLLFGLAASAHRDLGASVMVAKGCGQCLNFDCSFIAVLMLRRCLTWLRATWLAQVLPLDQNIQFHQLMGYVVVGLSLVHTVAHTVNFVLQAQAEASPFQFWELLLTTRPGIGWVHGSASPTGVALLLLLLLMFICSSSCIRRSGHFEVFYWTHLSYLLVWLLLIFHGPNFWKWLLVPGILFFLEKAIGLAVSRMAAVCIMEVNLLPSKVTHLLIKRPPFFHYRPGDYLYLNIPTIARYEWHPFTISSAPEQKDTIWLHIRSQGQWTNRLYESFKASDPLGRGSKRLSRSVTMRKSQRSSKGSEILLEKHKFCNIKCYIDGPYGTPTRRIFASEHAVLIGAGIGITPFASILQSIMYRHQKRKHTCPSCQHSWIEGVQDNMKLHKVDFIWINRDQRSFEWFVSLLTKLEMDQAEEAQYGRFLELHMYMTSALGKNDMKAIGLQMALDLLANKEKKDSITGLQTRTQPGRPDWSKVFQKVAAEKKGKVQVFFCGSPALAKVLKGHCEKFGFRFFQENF
SMILES,composite z-score [1],z-score [2],z-score [3],z-score [4],z-score [5],composite z-score [6],composite z-score [7],composite z-score (Torsin-1A (Homo sapiens) [8]),composite z-score (Torsin-1A (Homo sapiens) [9]),composite z-score [10],z-score [11],composite z-score [12],z-score [13],z-score [14],z-score [15],z-score [16],z-score [17],z-score [18],z-score [19],z-score [20]
O=C1N(Cc2ccccc2)c2ccccc2C[C@]12N=C(c1ccc(OCCCO)cc1)O[C@@H]2c1ccccc1,0.0361,-4.72 (inactive),-0.126 (inactive),1.75 (inactive),-1.08 (inactive),0.0469,-0.0221,-0.569,0.812,0.837,-0.522 (inactive),-0.0968,24.8 (active),15.7 (active),1.41 (inactive),2.71 (inactive),-0.027,-0.73 (inactive),0.472 (inactive),0.0935
COCC(=C=CC[C@H](O)c1ccc(OCCO)cc1)CCO,0.0048,0.287 (inactive),0.163 (inactive),2.44 (inactive),-0.419 (inactive),-0.407,0.138,1.91,0.911,1.96,0.367 (inactive),0.0774,9.25 (active),1.02 (inactive),0.934 (inactive),0.381 (inactive),-0.439,1.03 (inactive),0.57 (inactive),-0.704
COCCOC(=O)N1C(=O)[C@@]2(c3cc(C#CCNC(N)=O)ccc31)[C@H](C(N)=O)[C@H]1C(=O)O[C@H](c3ccccc3)[C@H](c3ccccc3)N1[C@@H]2c1ccccc1OCCO,0.273,0.406 (inactive),-0.0139 (inactive),-0.465 (inactive),0.0355 (inactive),0.0571,0.183,0.112,0.25,0.878,-0.77 (inactive),0.0299,6.57 (inactive),0.793 (inactive),1.18 (inactive),0.269 (inactive),-0.309,1.9 (inactive),1.37 (inactive),0.198
COc1cc(NN2C(C(O)c3cc(OC)c(OC)c(OC)c3)C=CC3C(=O)N(C)C(=O)C32)cc(OC)c1OC (stereo not given),-0.019,-0.0088 (inactive),-0.792 (inactive),0.243 (inactive),0.445 (inactive),0.853,-0.0336,0.434,0.459,0.0774,-1.12 (inactive),0.179,0.367 (inactive),0.0378 (inactive),0.508 (inactive),0.853 (inactive),-0.402,-1.81 (inactive),-2.26 (inactive),-2.51
C=CCOC(=O)[C@@H]1[C@H]2C(=O)O[C@H](c3ccccc3)[C@H](c3ccccc3)N2[C@H](c2ccc(OCCOC(=O)[C@@H]3C[C@@H]4C(=O)N[C@@H](CCCC[N+](C)(C)C)C(=O)N4[C@@H]3c3ccc(O)cc3)cc2)[C@@]12C(=O)Nc1ccc(I)cc12,0.865,-0.731 (inactive),-1.37 (inactive),-1.35 (inactive),0.206 (inactive),-0.111,0.0665,1.22,0.781,1.83,0.0995 (inactive),0.668,0.321 (inactive),1.12 (inactive),3.11 (inactive),0.0802 (inactive),-1.27,2.43 (inactive),0.0539 (inactive),0.718
CO[C@H]1O[C@H](CO)[C@@H](OC(=O)Nc2ccc3c(c2)OCO3)[C@H](OC(=O)Nc2ccc3c(c2)OCO3)[C@@H]1OC(=O)Nc1ccc2c(c1)OCO2,0.523,-2.3 (inactive),0.506 (inactive),0.643 (inactive),-1.48 (inactive),1.11,-0.0087,0.967,1.05,0.164,-0.53 (inactive),0.26,11 (active),1.62 (inactive),1.55 (inactive),0.742 (inactive),-0.563,-1.32 (inactive),-1.19 (inactive),-1.57
O=C1NC(=O)C2C1C=CC(C(O)c1ccco1)N2Nc1ccc(Cl)cc1Cl (stereo not given),-0.118,-0.483 (inactive),-0.315 (inactive),0.0501 (inactive),0.815 (inactive),0.531,-0.0986,0.148,0.672,0.576,-2.27 (inactive),-0.0984,5.52 (inactive),1.31 (inactive),0.331 (inactive),1.2 (inactive),-0.992,-0.767 (inactive),-5.58 (inactive),-4.22
O=C1[C@H]2C=C(I)[C@H](C[C@@H]2OCCOCCO)[C@@]12CO2,0.0712,1.05 (inactive),-0.0471 (inactive),1.67 (inactive),0.839 (inactive),1.08,-0.106,0.48,-0.0946,0.719,-0.878 (inactive),-0.371,-0.0899 (inactive),-0.122 (inactive),-0.321 (inactive),-0.235 (inactive),0.0332,0.578 (inactive),0.373 (inactive),-0.151
CCCCC(CC)C(O)C1C=CC2C(=O)N(C)C(=O)C2N1Nc1ccccc1 (stereo not given),0.122,0.136 (inactive),-0.152 (inactive),-0.14 (inactive),0.184 (inactive),0.454,0.017,-0.111,0.254,-0.76,-1.34 (inactive),0.443,0.755 (inactive),0.916 (inactive),-0.0492 (inactive),0.827 (inactive),-0.778,-1.45 (inactive),-3.67 (inactive),-3.2
